Experimental data: PubChem BioAssay AID1159580 (chemical genetic matrix, 2015)
Where “and” joins values, the source holds several entries; their conditions need not be identical. Identical values can stand only once. Screen size: about 5,500 compounds; about 2,000 (36%) were called active. Inconclusive results (about 18%) are left out. Rule as the data show it: active = normalized growth mostly below about 0.91 (no sharp cut-off); inconclusive = no clear call, values can overlap the other calls; inactive = mostly above about 0.92. The list shows a part of the results.

Assay: chemical genetic growth profiling, strain panel (AID 1159580);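 also: tested at 20 µM; growth read once vehicle control cultures reached saturation at 30 °C; 1 = growth at the plate median or of vehicle wells; lower values mean less growth of the strain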
Details: growth OD

Measured: normalized growth

CN1CCN(C2=Nc3ccccc3Oc3ccc(Cl)cc32)CC1
inactive: S. cerevisiae deletion strains, locus YJR075W, strain HOC1, active compounds read low 0.996 | S. cerevisiae deletion strains, locus YKL009W, strain mrt4, active compounds read low 0.98 | S. cerevisiae deletion strains, locus YKL068W, active compounds read low 0.992 | S. cerevisiae deletion strains, locus YKL085W, strain MDH1 (second series), active compounds read low 1.02 | S. cerevisiae deletion strains, locus YKL085W, strain MDH1, active compounds read low 1.02 | S. cerevisiae deletion strains, locus YKL160W, strain elf1, active compounds read low 0.958 | S. cerevisiae deletion strains, locus YKL190W, strain CNB1, active compounds read low 1 | S. cerevisiae deletion strains, locus YKR001C, strain vps1, active compounds read low 0.998 | S. cerevisiae deletion strains, locus YKR026C, strain gcn3, active compounds read low 0.983 | S. cerevisiae deletion strains, locus YKR091W, strain srl3, active compounds read low 0.975 | S. cerevisiae deletion strains, locus YLL001W, strain dnm1, active compounds read low 1 | S. cerevisiae deletion strains, locus YLL026W, active compounds read low 0.972 | S. cerevisiae deletion strains, locus YLL041C, strain sdh2, active compounds read low 0.987 | S. cerevisiae deletion strains, locus YLR027C, strain aat2, active compounds read low 0.975 | S. cerevisiae deletion strains, locus YLR039C, strain RIC1, active compounds read low 1.13 | S. cerevisiae deletion strains, locus YLR058C, strain SHM2, active compounds read low 0.986 | S. cerevisiae deletion strains, locus YLR102C, strain apc9, active compounds read low 0.994 | S. cerevisiae deletion strains, locus YLR113W, strain HOG1, active compounds read low 1.03 | S. cerevisiae deletion strains, locus YLR221C, strain rsa3, active compounds read low 1.01 | S. cerevisiae deletion strains, locus YLR258W, strain gsy2, active compounds read low 0.975 | S. cerevisiae deletion strains, locus YLR262C, strain YPT6 (second series), active compounds read low 0.992 | S. cerevisiae deletion strains, locus YLR262C, strain YPT6, active compounds read low 1.13 | S. cerevisiae deletion strains, locus YLR268W, strain sec22, active compounds read low 0.995 | S. cerevisiae deletion strains, locus YLR320W, strain mms22, active compounds read low 1.04 | S. cerevisiae deletion strains, locus YLR330W, strain CHS5, active compounds read low 0.997 | S. cerevisiae deletion strains, locus YLR342W, strain FKS1 (second series), active compounds read low 0.948 | S. cerevisiae deletion strains, locus YLR342W, strain FKS1, active compounds read low 0.994 | S. cerevisiae deletion strains, locus YLR357W, strain rsc2, active compounds read low 0.964 | S. cerevisiae deletion strains, locus YLR370C, strain arc18, active compounds read low 0.967 | S. cerevisiae deletion strains, locus YLR371W, strain rom2, active compounds read low 0.995 | S. cerevisiae deletion strains, locus YLR384C, strain iki3, active compounds read low 1 | S. cerevisiae deletion strains, locus YLR418C, strain cdc73, active compounds read low 0.988 | S. cerevisiae deletion strains, locus YML016C, strain PPZ1, active compounds read low 0.981 | S. cerevisiae deletion strains, locus YML032C, strain rad52, active compounds read low 0.989 | S. cerevisiae deletion strains, locus YML120C, strain ndi1, active compounds read low 1.01 | S. cerevisiae deletion strains, locus YML124C, strain tub3, active compounds read low 0.992 | S. cerevisiae deletion strains, locus YMR058W, strain fet3, active compounds read low 0.957 | S. cerevisiae deletion strains, locus YMR078C, strain ctf18, active compounds read low 0.979 | S. cerevisiae deletion strains, locus YMR125W, strain sto1, active compounds read low 0.942 | S. cerevisiae deletion strains, locus YMR129W, active compounds read low 0.964 | S. cerevisiae deletion strains, locus YMR205C, strain PFK2, active compounds read low 0.995 | S. cerevisiae deletion strains, locus YMR223W, strain ubp8, active compounds read low 0.976 | S. cerevisiae deletion strains, locus YMR231W, strain pep5, active compounds read low 0.982 | S. cerevisiae deletion strains, locus YMR263W, strain SAP30, active compounds read low 0.994 | S. cerevisiae deletion strains, locus YMR307W, strain GAS1, active compounds read low 0.971 and 1.01 | S. cerevisiae deletion strains, locus YNL067W, strain RPL9B, active compounds read low 1.01 | S. cerevisiae deletion strains, locus YNL071W, strain lat1, active compounds read low 1 | S. cerevisiae deletion strains, locus YNL128W, strain TEP1, active compounds read low 0.997 and 1.01 | S. cerevisiae deletion strains, locus YNL153C, strain GIM3, active compounds read low 0.995 and 1 | S. cerevisiae deletion strains, locus YNL175C, strain NOP13, active compounds read low 0.959 | S. cerevisiae deletion strains, locus YNL183C, strain NPR1, active compounds read low 0.951 | S. cerevisiae deletion strains, locus YNL197C, strain WHI3, active compounds read low 0.991 | S. cerevisiae deletion strains, locus YNL209W, strain ssb2, active compounds read low 0.968 | S. cerevisiae deletion strains, locus YNL224C, strain SQS1, active compounds read low 1 | S. cerevisiae deletion strains, locus YNL233W, strain BNI4, active compounds read low 0.997 | S. cerevisiae deletion strains, locus YNL248C, strain rpa49, active compounds read low 0.959 | S. cerevisiae deletion strains, locus YNL250W, strain rad50, active compounds read low 0.973 | S. cerevisiae deletion strains, locus YNL271C, strain bni1, active compounds read low 0.988 | S. cerevisiae deletion strains, locus YNL298W, strain CLA4, active compounds read low 1.01 | S. cerevisiae deletion strains, locus YNL307C, strain MCK1, active compounds read low 0.986 | S. cerevisiae deletion strains, locus YNL322C, strain KRE1 (second series), active compounds read low 0.958 | S. cerevisiae deletion strains, locus YNL322C, strain KRE1, active compounds read low 0.992 | S. cerevisiae deletion strains, locus YNR049C, strain mso1, active compounds read low 0.968 | S. cerevisiae deletion strains, locus YNR052C, strain pop2, active compounds read low 0.987 | S. cerevisiae deletion strains, locus YOL006C, strain TOP1, active compounds read low 0.951 | S. cerevisiae deletion strains, locus YOL012C, strain htz1 1.28 | S. cerevisiae deletion strains, locus YOL147C, strain pex11, active compounds read low 0.999 | S. cerevisiae deletion strains, locus YOR001W, strain rrp6, active compounds read low 0.995 | S. cerevisiae deletion strains, locus YOR061W, strain CKA2, active compounds read low 0.991 | S. cerevisiae deletion strains, locus YOR069W, strain VPS5, active compounds read low 0.97 | S. cerevisiae deletion strains, locus YOR070C, strain gyp1, active compounds read low 0.982 | S. cerevisiae deletion strains, locus YOR080W, strain dia2, active compounds read low 0.969 | S. cerevisiae deletion strains, locus YOR083W, strain WHI5 (second series), active compounds read low 1.01 | S. cerevisiae deletion strains, locus YOR083W, strain WHI5, active compounds read low 0.945 | S. cerevisiae deletion strains, locus YOR106W, strain vam3, active compounds read low 0.959 | S. cerevisiae deletion strains, locus YOR136W, strain idh2, active compounds read low 0.994 | S. cerevisiae deletion strains, locus YOR144C, strain elg1, active compounds read low 0.996 | S. cerevisiae deletion strains, locus YOR184W, strain ser1, active compounds read low 0.982 | S. cerevisiae deletion strains, locus YOR231W, strain MKK1, active compounds read low 1.06 | S. cerevisiae deletion strains, locus YOR265W, strain rbl2, active compounds read low 0.99 | S. cerevisiae deletion strains, locus YOR270C, strain vph1, active compounds read low 0.976 | S. cerevisiae deletion strains, locus YOR290C, strain snf2, active compounds read low 0.941 | S. cerevisiae deletion strains, locus YOR316C, strain cot1, active compounds read low 0.987 | S. cerevisiae deletion strains, locus YPL051W, strain arl3, active compounds read low 0.981 | S. cerevisiae deletion strains, locus YPL055C, strain LGE1, active compounds read low 1.02 | S. cerevisiae deletion strains, locus YPL078C, strain atp4, active compounds read low 0.999 | S. cerevisiae deletion strains, locus YPL106C, strain sse1, active compounds read low 0.946 | S. cerevisiae deletion strains, locus YPL240C, strain hsp82, active compounds read low 0.987 | S. cerevisiae deletion strains, locus YPL241C, strain CIN2, active compounds read low 0.995 and 0.994 | S. cerevisiae deletion strains, locus YPL256C, strain CLN2, active compounds read low 1.06 | S. cerevisiae deletion strains, locus YPR119W, strain clb2, active compounds read low 0.994 | S. cerevisiae deletion strains, locus YPR141C, strain kar3, active compounds read low 0.987 | S. cerevisiae deletion strains, locus YPR163C, strain tif3, active compounds read low 0.994 | S. cerevisiae deletion strains, locus YPR167C, strain met16, active compounds read low 0.993 | S. cerevisiae deletion strains, strain wtn01, active compounds read low 0.992 | S. cerevisiae strains, strain wild type, active compounds read low 0.999
